Experimental data reported in PubChem BioAssay AID720723 (Molecular Libraries Program, Specialized Chemistry Center, …, 2013).
Active and inactive are the calls of the source. Cut-off not given; nearly all actives show IC50 up to about 87 µM.

Assay: rhodamine 123 fluorescence quenching, dose response, artefact control for mitochondrial permeability transition pore inhibitor project, biochemical, dry powder samples (AID 720723)
Details: Rhodamine 123 fluorescence quenching counterscreen, cell-free

SMILES | IC50
C=CCNCCCOc1ccc(C)cc1Br | 69.6 µM (active)
CNCCC=C1c2ccccc2CCc2ccccc21 | > 100 µM (inactive)
COC(=O)c1c(NC(=O)C2CCCCC2)sc2c1CC(C)(C)NC2(C)C | 48.1 µM (active)
COc1cc(CNCCO)cc(Cl)c1OCc1ccccc1Cl | 31.5 µM (active)
CC(C)(C)c1ccccc1OCCCCCNCCO | 42.8 µM (active)
COc1cc(NC(=O)c2cc(-c3cccc(O)c3)on2)cc(OC)c1OC | > 100 µM (inactive)
Cc1ccc2nc(N(CCCN(C)C)C(=O)CCc3ccccc3)sc2c1 | 34.1 µM (active)
CC1CCCN(CCC(=O)c2ccc(Br)cc2)C1 (stereo not given) | 85.8 µM (active)
CN1CCC[C@@H]1CCO[C@](C)(c1ccccc1)c1ccc(Cl)cc1 | 27.5 µM (active)
Cc1ccc2nc(N(CCN(C)C)C(=O)/C=C/c3cccs3)sc2c1 | > 100 µM (inactive)
O=C(CC1NCCc2ccccc21)Nc1ccc(Cl)cc1 (stereo not given) | 82.4 µM (active)
Cc1cc(C)c2nc(N(CCCN(C)C)C(=O)c3ccc(S(=O)(=O)N4CCCCCC4)cc3)sc2c1 | 20.9 µM (active)
C=CCNCCOc1ccc(C(C)(C)c2ccccc2)cc1 | 41.6 µM (active)
COCCCNCCCOc1ccc(Cl)cc1C(C)(C)C | 42.3 µM (active)
N#Cc1c(NCCN)nc(-c2ccco2)c2c1CCCC2 | 82.5 µM (active)
N=c1sccn1CC(=O)Nc1cccc(Oc2ccccc2)c1 | 54.4 µM (active)
CCN(CC)c1ccc(NC(=O)c2cc(Cl)ccc2OC)cc1 | 41.2 µM (active)
CCN(CC)CCCN=Cc1c(O)n(Cc2ccccc2)c(=O)c2ccccc12 | > 100 µM (inactive)
Cc1cc(C)c2nc(N(CCCN(C)C)C(=O)C3=COCCO3)sc2c1 | > 101 µM (inactive)
COc1ccc(C)c2sc(N(CCCN(C)C)C(=O)CS(=O)(=O)c3ccc(F)cc3)nc12 | 87.8 µM (active)
CN(C)CCCN1c2ccccc2Sc2ccc(Cl)cc21 | > 100 µM (inactive)
C=CCNCCOCCOc1ccc(Cl)cc1C(C)(C)C | 21.9 µM (active)
CCOC(=O)N1CCN(S(=O)(=O)c2ccc(C(=O)N(CCCN(C)C)c3nc4c(C)c(C)ccc4s3)cc2)CC1 | 56.8 µM (active)
COc1ccc(-n2cc(CNC3CCN(C)CC3)c(-c3cccc(F)c3)n2)cc1 | > 100 µM (inactive)
COc1ccc(Cl)cc1C(=O)Nc1ccc(CN2CCCCC2)cc1 | 85.9 µM (active)
